Where “and” joins values, the source holds several entries; their conditions need not be identical. Equal entries are not always repeated. Results filed as inconclusive are left out. Some compounds were tested as several samples or in several runs, with calls that do not always agree. Calls of active or inactive are those of the source. Rule for the calls, unless noted: active = hit-call score of the fitted dose curve at least 0.9, where 1 is the maximum; inconclusive = response in the unintended direction; inactive = score below 0.9.
Legend:
[1] = CPHEA_Stoker_NIS_Cytotoxicity: Cytotoxicity Assessment for CPHEA's Radioactive Iodide Uptake (RAIU) Assay for Sodium/Iodide Symporter (NIS) Inhibition, Stoker and Laws Labs (AID 2283897)
Outline: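 ATP luminescence (Cell Titer Glo) measured viability, with loss of signal normalized to DMSO controls. Cells: hNIS-HEK293T-EPA, seeded 40 hours prior. Dosing: 0.001–100uM, 2 hours, room temperature, uptake buffer pH 7.4.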

[2] = CCTE_Deisenroth_AIME_384WELL_CTox_Active: Cytotoxicity Assessment (CTOX) in CCTE's 384-well Estrogen Receptor Transactivation Assay with AIME metabolic competence (metabolism positive), Deisenroth Lab (AID 2284037);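 note: chemicals first conditioned 2 h by alginate-bound induced rat liver S9 before cells; activity means signal loss indicating cell death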
Outline: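 Cytotoxicity in VM7Luc4E2 breast cells, 24 hour, measured as protease-substrate fluorescence loss, after 2-hour metabolic conditioning with induced rat hepatic S9 in alginate microspheres. Concentrations 0.002 - 200 uM, 10 points, bidirectional fitting.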

[3] = target: Bile acid receptor (Homo sapiens) (UniProt Q96RI1); assay: OT_FXR_FXRSRC1_0480: Odyssey Thera (OT) 8-hour HEK293T Protein-Complementation Assay for Farnesoid X receptor/SRC-1 Co-activator (AID 2283383)
Sequence of Bile acid receptor (Homo sapiens) (Q96RI1 whole entry, looked up, the tested form may be a part): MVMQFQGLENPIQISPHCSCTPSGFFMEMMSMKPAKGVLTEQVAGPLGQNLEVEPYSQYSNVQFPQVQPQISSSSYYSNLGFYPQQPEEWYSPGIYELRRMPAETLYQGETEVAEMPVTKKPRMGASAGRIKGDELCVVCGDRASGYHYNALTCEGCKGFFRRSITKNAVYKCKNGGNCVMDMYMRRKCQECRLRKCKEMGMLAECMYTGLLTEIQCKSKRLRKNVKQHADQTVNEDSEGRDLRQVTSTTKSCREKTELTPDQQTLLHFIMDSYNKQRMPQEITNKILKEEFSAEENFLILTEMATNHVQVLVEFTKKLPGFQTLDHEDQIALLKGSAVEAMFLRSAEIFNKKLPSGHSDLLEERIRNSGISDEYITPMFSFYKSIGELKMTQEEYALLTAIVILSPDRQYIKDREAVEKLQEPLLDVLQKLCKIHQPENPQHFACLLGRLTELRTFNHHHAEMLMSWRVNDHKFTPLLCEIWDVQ
Outline: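 Human kidney HEK293T cells carried FXR/SRC-1 fragment-complementation constructs. Compounds were added and incubated 8 h. Reporter reassembly upon receptor–co-activator interaction was then quantified by fluorescence, with curves fitted in the positive direction relative to DMSO.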

[4] = target: Peroxisome proliferator-activated receptor gamma (Homo sapiens) (UniProt P37231); assay: OT_PPARg_PPARgSRC1_0480: Odyssey Thera (OT) 8-hour Protein-Complementation Assay for Peroxisome Proliferator-activated Receptor Gamma / SRC-1 Co-activator (AID 2283387);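 note: nuclear to cytoplasmic split Venus YFP fluorescence ratio reporting PPARg SRC-1 interaction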
Sequence of Peroxisome proliferator-activated receptor gamma (Homo sapiens) (P37231 whole entry, looked up, the tested form may be a part): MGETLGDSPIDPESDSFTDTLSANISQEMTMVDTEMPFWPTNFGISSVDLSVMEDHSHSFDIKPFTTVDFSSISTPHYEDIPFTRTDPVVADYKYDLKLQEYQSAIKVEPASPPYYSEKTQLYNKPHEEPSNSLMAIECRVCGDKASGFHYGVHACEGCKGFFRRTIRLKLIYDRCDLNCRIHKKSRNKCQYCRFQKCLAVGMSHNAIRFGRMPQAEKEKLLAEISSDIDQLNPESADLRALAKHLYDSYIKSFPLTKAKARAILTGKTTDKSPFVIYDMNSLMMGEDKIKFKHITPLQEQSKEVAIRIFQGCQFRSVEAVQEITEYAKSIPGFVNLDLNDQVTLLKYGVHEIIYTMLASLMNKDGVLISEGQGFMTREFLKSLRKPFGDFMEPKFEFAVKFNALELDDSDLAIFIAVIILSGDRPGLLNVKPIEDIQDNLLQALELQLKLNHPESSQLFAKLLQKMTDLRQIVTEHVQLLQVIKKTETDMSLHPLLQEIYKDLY
Outline: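 Protein-fragment complementation in HEK293T: Venus YFP halves (residues 1-158, 159-239, mutated to IFP1/IFP2) fused to PPARg/SRC-1. 8 h exposure; N/C ratio at 488 nm; DMSO negative control.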

[5] = target: Nucleoli Translocation, AR (gene 367) (UniProt P10275); assay: UPITT_HCI_U2OS_AR_TIF2_Nucleoli_Antagonist: University of Pittsburgh U2OS Androgen Receptor-Transcriptional Intermediary Factor 2 (AR-TIF2) Antagonism High Content Imaging Assay for Nucleoli Translocation (AID 2283997)
Sequence of Nucleoli Translocation, AR (gene 367) (P10275 whole entry, looked up): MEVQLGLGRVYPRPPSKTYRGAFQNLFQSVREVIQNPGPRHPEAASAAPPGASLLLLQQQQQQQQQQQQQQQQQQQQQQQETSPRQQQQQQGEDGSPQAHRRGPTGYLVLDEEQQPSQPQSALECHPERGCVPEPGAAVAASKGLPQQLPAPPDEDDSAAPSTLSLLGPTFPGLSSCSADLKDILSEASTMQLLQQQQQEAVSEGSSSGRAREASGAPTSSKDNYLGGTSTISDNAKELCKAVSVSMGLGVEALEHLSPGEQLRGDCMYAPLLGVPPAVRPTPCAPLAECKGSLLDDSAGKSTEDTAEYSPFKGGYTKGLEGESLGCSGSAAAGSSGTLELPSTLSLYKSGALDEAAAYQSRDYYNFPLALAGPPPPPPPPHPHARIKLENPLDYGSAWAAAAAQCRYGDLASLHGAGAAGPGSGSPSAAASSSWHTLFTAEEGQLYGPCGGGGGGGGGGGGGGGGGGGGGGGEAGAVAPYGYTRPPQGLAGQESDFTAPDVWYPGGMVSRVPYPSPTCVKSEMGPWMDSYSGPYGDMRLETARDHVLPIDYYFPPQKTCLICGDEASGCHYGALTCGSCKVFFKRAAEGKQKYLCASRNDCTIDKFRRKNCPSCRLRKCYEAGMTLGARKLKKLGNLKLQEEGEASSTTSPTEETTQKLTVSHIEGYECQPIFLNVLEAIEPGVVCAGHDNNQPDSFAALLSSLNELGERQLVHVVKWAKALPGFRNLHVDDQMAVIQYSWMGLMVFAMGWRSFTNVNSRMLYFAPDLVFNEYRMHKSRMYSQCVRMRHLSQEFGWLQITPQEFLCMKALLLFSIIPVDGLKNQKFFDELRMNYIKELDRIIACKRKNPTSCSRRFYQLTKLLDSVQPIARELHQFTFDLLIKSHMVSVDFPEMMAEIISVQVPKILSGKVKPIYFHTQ
Outline: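 Measured quantity was AR-RFP fluorescence localized to nucleoli in engineered U2OS cells also bearing TIF2-GFP, acquired on automated high-content imagers. Primary testing used 20 uM compound; actives were confirmed in triplicate wells.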

[6] = target: Ratio of Nucleoli Translocation and Cytoplasm, AR (gene 367) (UniProt P10275); assay: UPITT_HCI_U2OS_AR_TIF2_Nucleoli_Cytoplasm_Ratio_Antagonist: University of Pittsburgh U2OS Androgen Receptor-Transcriptional Intermediary Factor 2 (AR-TIF2) Antagonism High Content Imaging Assay for Ratio of Nucleoli Translocation and Cytoplasm (AID 2283999);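 note: antagonists lower the DHT-driven ratio of nucleolar to cytoplasmic red signal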
Sequence of Ratio of Nucleoli Translocation and Cytoplasm, AR (gene 367) (P10275 whole entry, looked up, the tested form may be a part): as the sequence (P10275 whole entry, looked up) above
Outline: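 Human osteosarcoma U2OS line, AR fused to RFP, coactivator TIF2 fused to GFP. Cpds 20 uM final, 0.2% DMSO (screen); 0.195–50 uM final, 0.5% DMSO (CRC). Endpoint: nucleoli/cytoplasm red signal ratio, DHT as baseline, loss-of-signal antagonist mode.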

[7] = target: Ratio of Nucleoli Translocation and Cytoplasm, AR (gene 367) (UniProt P10275); assay: UPITT_HCI_U2OS_AR_TIF2_Nucleoli_Cytoplasm_Ratio_Agonist: University of Pittsburgh U2OS Androgen Receptor-Transcriptional Intermediary Factor 2 (AR-TIF2) Agonism High Content Imaging Assay for Ratio of Nucleoli Translocation and Cytoplasm (AID 2284000);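 note: hits raise the red nucleolar to cytoplasm ratio above vehicle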
Outline: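 Read-out first: nucleolar-to-cytoplasm ratio of red (AR-RFP) signal, quantified by high-content imaging in U2OS cells co-expressing TIF2-GFP. Activity is scored as signal increase over DMSO. Single-point screening used 20 uM final (0.2% DMSO).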

[8] = target: Peroxisome proliferator-activated receptor gamma (Homo sapiens) (UniProt P37231); assay: NVS_NR_hPPARg: NovaScreen (NVS) Nuclear Receptor Binding Assay for human Peroxisome Proliferator-activated Receptor gamma (PPARg) (AID 2283370)
Outline: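 Extracted receptor protein, cell-free; compound incubated 2 h then fluorescence polarization read. Baseline: DMSO. Actives from 25 uM duplicate screen re-run across concentrations.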

[9] = CEETOX_H295R_11DCORT: CeeTox H295R High-throughput Steroidogenesis Assay for 11-Deoxycortisol (11DCORT) (AID 2283432; active = hit-call score of the fitted dose curve at least 0.9, where 1 is the maximum; inactive = score below 0.9;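 for AC50: human adrenal H295R cells prestimulated with 10 µM forskolin for 48 h; 11-deoxycortisol secreted into the medium measured by LC-MS/MS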); details: actives raise or lower the signal
Outline: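 Adrenal carcinoma line H295R, run per OECD 456 with minor changes, was forskolin-stimulated (10 uM, 48 h) before a 48 h chemical exposure at 0.1% DMSO. Secreted 11-deoxycortisol was quantified by HPLC-MS/MS.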

[10] = CEETOX_H295R_OHPREG: CeeTox H295R High-throughput Steroidogenesis Assay for OH-Pregnenolone (OHPREG) (AID 2283434; active = hit-call score of the fitted dose curve at least 0.9, where 1 is the maximum; inactive = score below 0.9); details: actives raise or lower the signal
Outline: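 Hormone levels in spent medium were measured by tandem mass spectrometry following liquid-liquid extraction. Cells (H295R) had been forskolin-stimulated (10 uM, 48 h) before a 48 h chemical exposure at 0.1% DMSO, with activity fitted in both directions against DMSO.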

[11] = CEETOX_H295R_OHPROG: CeeTox H295R High-throughput Steroidogenesis Assay for OH-Progesterone (OHPROG) (AID 2283435; active = hit-call score of the fitted dose curve at least 0.9, where 1 is the maximum; inactive = score below 0.9;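 for AC50: human adrenal H295R cells primed 48 h with 10 µM forskolin; 17alpha-hydroxyprogesterone secreted into medium measured by HPLC-MS/MS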); details: actives raise or lower the signal
Outline: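 H295R, 10 uM forskolin prestim 48 h; cmpd in 0.1% DMSO 48 h; medium MTBE-extracted, HPLC-MS/MS for OH-progesterone; 7-pt std curve; bidirectional fit vs DMSO; MTT viability, chemicals diluted until viability >/=70%.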

[12] = CEETOX_H295R_CORTIC: CeeTox H295R High-throughput Steroidogenesis Assay for Corticosterone (CORTIC) (AID 2283437; active = hit-call score of the fitted dose curve at least 0.9, where 1 is the maximum; inactive = score below 0.9;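 note: corticosterone secreted into medium quantified by mass spectrometry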;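 for AC50: human H295R adrenal cells prestimulated with forskolin before chemical exposure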); details: actives raise or lower the signal
Outline: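 Corticosterone secreted into medium is measured by reverse-phase HPLC with tandem MS following liquid-liquid extraction. Cells are forskolin-stimulated (10 uM, 48 h) before 48 h test exposure; activity fitted in both directions against DMSO.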

[13] = CEETOX_H295R_CORTISOL: CeeTox H295R High-throughput Steroidogenesis Assay for Cortisol (AID 2283438; active = hit-call score of the fitted dose curve at least 0.9, where 1 is the maximum; inactive = score below 0.9;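 note: cortisol secreted into medium quantified by LC-MS/MS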); details: actives raise or lower the signal
Outline: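 Forskolin 10 uM 48 h prestim → test cmpd in DMSO (0.1% final) 48 h → medium MTBE-extracted → LC-MS/MS cortisol vs 7-pt std curve. Gain/loss of signal fitted vs DMSO. MTT viability in same wells.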

[14] = CEETOX_H295R_DOC: CeeTox H295R High-throughput Steroidogenesis Assay for DOC (AID 2283439; active = hit-call score of the fitted dose curve at least 0.9, where 1 is the maximum; inactive = score below 0.9); details: actives raise or lower the signal
Outline: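 Readout: 11-deoxycorticosterone in culture medium by reverse-phase C18 HPLC with ESI+ tandem MS after MTBE extraction. Cells: H295R, forskolin-primed (10 uM, 48 h), chemical-treated 48 h; DMSO 0.1% final. Activity fitted bidirectionally versus DMSO.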

[15] = CEETOX_H295R_PROG: CeeTox H295R High-throughput Steroidogenesis Assay for Progesterone (PROG) (AID 2283442; active = hit-call score of the fitted dose curve at least 0.9, where 1 is the maximum; inactive = score below 0.9;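 for AC50: human H295R adrenal cells primed with 10 µM forskolin before dosing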); details: actives raise or lower the signal
Outline: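 Measured analyte is progesterone secreted by H295R cells at 48 h of chemical treatment, following 10 uM forskolin priming. Quantitation used HPLC-MS/MS against a 7-point standard curve; cytotoxicity was checked by MTT absorbance.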

[16] = CCTE_Shafer_MEA_acute_firing_rate_mean: CCTE's Neural Acute Assay for Mean Firing Rate, Shafer Lab (AID 2284009; active = hit-call score of the fitted dose curve at least 0.9, where 1 is the maximum; inactive = score below 0.9;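 note: analyzed for loss of signal so actives lower firing rate relative to DMSO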)
Outline: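 Percent change in well-mean firing rate was derived from extracellular spikes detected at 8x rms noise (300-5000 Hz band-pass) before and after a 40-min compound exposure. Cultures were primary rat cortical neurons, tested at 0.03-40 uM.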

[17] = CCTE_Shafer_MEA_acute_burst_number: CCTE's Neural Acute Assay for Single-Electrode Bursts, Shafer Lab (AID 2284013; active = hit-call score of the fitted dose curve at least 0.9, where 1 is the maximum; inactive = score below 0.9)
Outline: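 Spontaneous network activity of primary rat cortical neurons was recorded extracellularly on microelectrode arrays at 37 C, with 40-min periods before and during exposure to 0.03-40 uM compound on DIV 13 or 15.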

[18] = CCTE_Padilla_ZF_Score.General: CCTE's 144 Hour Post-fertilization zebrafish Assay Score for General Malformation, Padilla Lab (AID 2284411; active = hit-call score of the fitted dose curve at least 0.9, where 1 is the maximum; inactive = score below 0.9)
Outline: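 Wild-type zebrafish embryos were plated singly at 6-8 hpf in 10% Hanks' and exposed in sealed wells at 26C until rinsed on 5 dpf. At 6 dpf two blinded assessors scored mortality, hatching and malformations by stereomicroscopy; gain-of-signal versus DMSO.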

[19] = target: human Ephrin type-A Receptor 1 (EphA1), EPHA1 (gene 2041) (UniProt P21709); assay: NVS_ENZ_hEphA1: NovaScreen (NVS) Enzymatic Assay for human Ephrin type-A Receptor 1 (EphA1) (AID 2283158);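 note: activity is signal loss versus DMSO meaning EphA1 kinase inhibition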
Sequence of human Ephrin type-A Receptor 1 (EphA1), EPHA1 (gene 2041) (P21709 whole entry, looked up): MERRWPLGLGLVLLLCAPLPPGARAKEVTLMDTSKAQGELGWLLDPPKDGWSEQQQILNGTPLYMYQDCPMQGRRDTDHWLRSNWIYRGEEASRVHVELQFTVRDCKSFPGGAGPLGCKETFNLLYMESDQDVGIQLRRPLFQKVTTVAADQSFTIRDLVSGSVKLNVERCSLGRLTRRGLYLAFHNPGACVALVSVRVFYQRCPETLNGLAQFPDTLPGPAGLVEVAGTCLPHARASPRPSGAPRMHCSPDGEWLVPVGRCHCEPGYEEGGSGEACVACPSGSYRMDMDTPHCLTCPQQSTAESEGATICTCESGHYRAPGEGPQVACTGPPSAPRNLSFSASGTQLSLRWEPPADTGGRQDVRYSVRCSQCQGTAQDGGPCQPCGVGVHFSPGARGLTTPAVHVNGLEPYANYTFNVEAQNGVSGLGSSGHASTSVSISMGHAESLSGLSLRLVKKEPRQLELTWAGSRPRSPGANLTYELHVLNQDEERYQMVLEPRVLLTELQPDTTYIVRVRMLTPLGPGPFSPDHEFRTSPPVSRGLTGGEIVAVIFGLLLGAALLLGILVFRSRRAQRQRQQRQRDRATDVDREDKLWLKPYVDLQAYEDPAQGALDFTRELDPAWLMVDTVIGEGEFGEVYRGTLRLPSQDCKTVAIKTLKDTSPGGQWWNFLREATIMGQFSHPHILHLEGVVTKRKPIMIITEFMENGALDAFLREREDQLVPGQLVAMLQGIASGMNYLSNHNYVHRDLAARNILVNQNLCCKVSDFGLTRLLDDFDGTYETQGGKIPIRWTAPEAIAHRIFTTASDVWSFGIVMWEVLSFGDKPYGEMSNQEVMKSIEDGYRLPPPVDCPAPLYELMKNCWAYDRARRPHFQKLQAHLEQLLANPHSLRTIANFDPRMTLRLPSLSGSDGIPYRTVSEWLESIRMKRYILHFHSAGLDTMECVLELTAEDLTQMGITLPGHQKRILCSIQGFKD
Outline: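 Here the EphA1 protein is recombinant and the substrate fluorescent, with electrophoretic separation before fluorescence detection at 1 hour. Signal loss against DMSO defines activity; plate controls included; follow-up concentration series reach 50 uM.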

[20] = target: Cytochrome P450 2C19 (Homo sapiens) (UniProt P33261); assay: NVS_ADME_hCYP2C19: NovaScreen (NVS) CYP450-related Enzyme Activity (ADME) Assay for human CYP2C19 (AID 2283113);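 for AC50: potency for inhibition seen as loss of fluorescent signal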
Outline: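 Biochemical CYP2C19 inhibition screen: insect-cell recombinant protein plus fluorescent substrate, 1 h, fluorescence intensity. Acetonitrile defined baseline activity. Single 10 uM concentration in duplicate, with concentration-response follow-up for actives.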

CCCCCCCCCCCCCCCC[N+](C)(C)C
outcome [1]: inactive
outcome [2]: inactive

C=CCN(CC=C)C(=O)C(Cl)Cl
outcome [2]: inactive

Cc1ccc(C)c2ccccc12
outcome [3]: inactive
outcome [4]: inactive
outcome [5]: inactive
outcome [6]: inactive
outcome [7]: inactive
outcome [2]: inactive

CC(=O)C=Cc1ccccc1
outcome [8]: inactive

CC(C)(C)C(O)C(Oc1ccc(-c2ccccc2)cc1)n1cncn1 (configuration not stated)
AC50 [9]: 0.0464 µM (active)
outcome [10]: inactive
AC50 [11]: 0.0566 µM (active)
outcome [12]: inactive
outcome [13]: inactive
outcome [14]: inactive
outcome [15]: inactive

CC(C)[C@@H](C(=O)O[C@@H](C#N)c1cccc(Oc2ccccc2)c1)c1ccc(Cl)cc1
outcome [8]: inactive

CNC(=N[N+](=O)[O-])NCC1CCOC1 (configuration not stated)
outcome [2]: inactive

O=c1c2ccccc2c(=O)c2c1cc(Cl)c1[nH]c3c([nH]c12)c(Cl)cc1c(=O)c2ccccc2c(=O)c13
outcome [16]: inactive
outcome [17]: inactive
outcome [18]: inactive

O=C(CCl)c1ccccc1
outcome [1]: inactive

O=S(=O)(c1ccccc1)c1ccccc1
outcome [18]: inactive

CN(C)C(=O)C(c1ccccc1)c1ccccc1
outcome [4]: inactive

Nc1ccc(Cl)c(Cl)c1
outcome [10]: inactive
AC50 [11]: 33.3 µM (active)
AC50 [15]: 10.7 µM (active)
outcome [2]: inactive

Cc1ccc(OP(=O)(Oc2ccc(C)cc2)Oc2ccc(C)cc2)cc1 (tested in a mixture with another compound)
outcome [9]: inactive
outcome [10]: inactive
outcome [11]: inactive
outcome [12]: inactive
outcome [13]: inactive
outcome [14]: inactive
outcome [15]: inactive
outcome [1]: inactive
AC50 [16]: 4.2 µM (active)
AC50 [17]: 3.7 µM (active)
AC50 [18]: 2.6 µM (active)

N#CCCCCC#N
outcome [19]: inactive
outcome [3]: inactive

CC(C)CCCCCCCOC(=O)c1ccccc1C(=O)OCCCCCCCC(C)C
outcome [18]: inactive

O=C(NCNC(=O)NC1C(=O)NC(=O)N1CO)NC1C(=O)NC(=O)N1CO (configuration not stated)
outcome [3]: inactive
outcome [4]: inactive
AC50 [5]: 50 µM (active)
AC50 [6]: 50 µM (active)
outcome [7]: inactive

CCC[N+](=O)[O-]
AC50 [19]: 25 µM (active)

CC1(C)[C@H](C(=O)O[C@H](C#N)c2cccc(Oc3ccccc3)c2)[C@@H]1C=C(Br)Br
AC50 [20]: 0.134 µM (active)
outcome [20]: inactive
outcome [5]: inactive
AC50 [16]: 1.62 µM (active)
AC50 [17]: 2.53 µM (active)

O=[N+]([O-])c1ccc(Cl)cc1
outcome [19]: inactive
outcome [2]: inactive

BrCBr
outcome [19]: inactive

O=S(=O)(O)OOS(=O)(=O)O
outcome [2]: inactive

O=C1C=CC(=O)C=C1
outcome [18]: inactive

CC(Cc1ccc(C(C)(C)C)cc1)CN1C[C@@H](C)O[C@@H](C)C1 (some centres not stated)
AC50 [20]: 6.83 µM (active)
AC50 [3]: 11.3 µM (active)
AC50 [9]: 13.8 µM (active)
AC50 [10]: 0.0454 µM (active)
AC50 [11]: 0.316 µM (active)
outcome [12]: inactive
AC50 [13]: 39.5 µM (active)
AC50 [14]: 9.92 µM (active)
AC50 [15]: 0.053 µM (active)
outcome [1]: inactive

CCC(C)(C)O
outcome [19]: inactive

COC(C)(C)CCC[C@H](C)C/C=C/C(C)=C/C(=O)OC(C)C
AC50 [20]: 0.992 µM (active)

CNC(=O)Oc1cc(C)c(SC)c(C)c1
AC50 [9]: 39.5 µM (active)
outcome [10]: inactive
outcome [11]: inactive
AC50 [12]: 21.2 µM (active)
outcome [13]: inactive
outcome [14]: inactive
AC50 [15]: 65.1 µM (active)
AC50 [5]: 24 µM (active) and 26.6 µM (active)
outcome [6]: inactive
AC50 [7]: 71.1 µM (active)
outcome [7]: inactive
